Compound activity deposited in PubChem by several laboratories.
Shn3 3UTR inh – Schnurri-3 reporter inhibition in Clone20 osteoblasts. Clone20 osteoblast Shn3 3'UTR firefly luciferase, 24 h. hit rate 0.52% among 360,000. inhibition, % at 12.5 µM;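 active = mean inhibition of at least 75% with every replicate also reaching 75%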;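 note: 0% = median of neutral control wells and 100% = pilot-screen positive control compound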
Peg3 prom inh – Peg3 promoter activity inhibition; HeLa PEG-Prom luciferase reporter, luminescence, overnight; inhibition, % at 20 µM; hit rate 1.7% among 360,000; AID 588405;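 active = inhibition of at least 50% at 20 µM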
EBV LMP1 NFkB – Epstein-Barr LMP1 NF-kappaB reporter inhibition. LMP1-induced NF-kappaB luciferase reporter cells, luminescence. inhibition, % at 12.5 µM. hit rate 0.69% among 350,000. AID 504558; in the data active = inhibition above about 41%;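 note: 0% = neutral control wells and 100% = reference inhibitor control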
TROY signal inh – blocks TROY-dependent signaling in reporter cells. Q293 LMP1-TROYcd NF-kB luciferase reporter, 4 h. hit rate 0.98% among 360,000. AID 1347056. inhibition, % at 10 µM;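 active = compounds whose plate-normalised and pattern-corrected inhibition of the luciferase reporter signal at the single screening dose is 50% or more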
TRPM1 prom inh – reduces MITF-dependent TRPM1 promoter luciferase signal | AID 488899 | SK-MEL-5 TRPM1 promoter luciferase, 24 h | hit rate 0.83% among 330,000 | inhibition, % at 12.5 µM;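 active = mean inhibition across replicates of 60% or more, whatever share of single replicates reaches that level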
TWEAK Fn14 block – blocks TWEAK-Fn14 interaction in a reporter cell assay | TWEAK-stimulated Fn14 reporter cells, luciferase luminescence, 8 h | inhibition, % at 10 µM | hit rate 2% among 360,000; in the data active = inhibition above about 50%
* marks the source's active call; other numbers are inactive results; ! = not confirmed by another sample. Hits are enriched below; roughly 4.1% of the tested compounds scored in any of these assays.

Screening CCOC(=O)C(C)(C)N(Cc1ccc(C)cc1)S(=O)(=O)c1ccc(Cl)c([N+](=O)[O-])c1 returned Shn3 3UTR inh 4, Peg3 prom inh 105*, EBV LMP1 NFkB 1, TROY signal inh 30, TRPM1 prom inh 91* and TWEAK Fn14 block 60*.
`CCC(=O)N1CCN(c2ccc(NC(=S)NC(=O)c3cc4ccccc4o3)cc2)CC1` gave Shn3 3UTR inh 64, Peg3 prom inh -5, EBV LMP1 NFkB 5, TROY signal inh 61*, TRPM1 prom inh -5 and TWEAK Fn14 block 18.
For O=C(NCCCNC(=O)c1cc(Cl)ccc1Cl)c1ccco1 the results were Shn3 3UTR inh 7, Peg3 prom inh -8, EBV LMP1 NFkB -8, TROY signal inh 7, TRPM1 prom inh 6 and TWEAK Fn14 block 20.
For Cc1ccc(-c2c[n+](Cc3cccc(Cl)c3)c3n2CCC3)cc1 the results were Shn3 3UTR inh 47, Peg3 prom inh 24, EBV LMP1 NFkB 6, TROY signal inh 32, TRPM1 prom inh 67* and TWEAK Fn14 block 26.
CC1CNC(=S)N(c2ccccc2)C1=O (stereo unspecified) was read as Shn3 3UTR inh 63, Peg3 prom inh 62*, EBV LMP1 NFkB 2, TROY signal inh -2, TRPM1 prom inh -7 and TWEAK Fn14 block 14.
`O=C(COC(=O)C12CC3CC(CC(O)(C3)C1)C2)Nc1ccccc1OC(F)F` gave Shn3 3UTR inh 6, Peg3 prom inh 10, EBV LMP1 NFkB -3, TROY signal inh 3, TRPM1 prom inh -9 and TWEAK Fn14 block 0.
`CCC(NC(=O)Nc1nnc(C(F)(F)F)s1)(C(F)(F)F)C(F)(F)F` gave Shn3 3UTR inh 83, Peg3 prom inh 33, EBV LMP1 NFkB 46*, TROY signal inh 64*, TRPM1 prom inh 47 and TWEAK Fn14 block 43.
Screening CC(=O)Nc1cccc(NS(=O)(=O)Cc2ccc(Cl)cc2)c1 returned Shn3 3UTR inh -26, Peg3 prom inh 11, EBV LMP1 NFkB -11, TROY signal inh -10, TRPM1 prom inh 12 and TWEAK Fn14 block -17.
Screening Oc1ccccc1N=Nc1ccccc1O returned Shn3 3UTR inh 69, Peg3 prom inh -13, EBV LMP1 NFkB 67*, TROY signal inh -29, TRPM1 prom inh 9 and TWEAK Fn14 block -29.
Cc1cccc(OCCCN2CCCCCC2)c1 was read as Shn3 3UTR inh -7, Peg3 prom inh 11, EBV LMP1 NFkB 4, TROY signal inh -2, TRPM1 prom inh 1 and TWEAK Fn14 block 8.
Screening Cc1ccccc1-n1c(SCC(=O)O)nc2sc3c(c2c1=O)CCCC3 returned Shn3 3UTR inh 18, Peg3 prom inh 17, EBV LMP1 NFkB -13, TROY signal inh 9, TRPM1 prom inh -9 and TWEAK Fn14 block 0.
`O=S(=O)(c1ccc(Cl)cc1)c1snnc1-c1ccccc1` gave Shn3 3UTR inh 79, Peg3 prom inh 93*, EBV LMP1 NFkB -3, TROY signal inh 49, TRPM1 prom inh 83* and TWEAK Fn14 block 88*.
CCn1c(N)nc2c1c(=O)n(C)c(=O)n2C was read as Shn3 3UTR inh 17, Peg3 prom inh 3, EBV LMP1 NFkB 5, TROY signal inh 2, TRPM1 prom inh -9 and TWEAK Fn14 block 12.
Screening Cc1cccc(C)c1NC(=O)Nc1nnc([C@H]2C[C@H](O)[C@@H](CO)O2)s1 returned Shn3 3UTR inh 5, Peg3 prom inh 3, TROY signal inh -25 and TWEAK Fn14 block -4.
For C#CCOc1c(Cl)cc(/C=C2/C(=O)ON=C2C)cc1OC the results were Shn3 3UTR inh 17, Peg3 prom inh -5, EBV LMP1 NFkB 5, TROY signal inh -5, TRPM1 prom inh 7 and TWEAK Fn14 block 63*.
Screening CCOc1ccccc1N1CCN(C(=O)c2ccc(Cl)c(S(=O)(=O)N3CCCCC3)c2)CC1 returned Shn3 3UTR inh 22, Peg3 prom inh 26, EBV LMP1 NFkB 14, TROY signal inh 53*, TRPM1 prom inh 13 and TWEAK Fn14 block 42.
For CCCC(=O)Nc1ccc(-c2csc(N/N=C\c3ccncc3)n2)cc1 the results were Shn3 3UTR inh -4, Peg3 prom inh 68*, EBV LMP1 NFkB 26, TROY signal inh -37, TRPM1 prom inh 1 and TWEAK Fn14 block 20.
Cc1ccccc1NC(=O)Cn1cnc2c1c(=O)n(C)c(=O)n2C was read as Shn3 3UTR inh 10, Peg3 prom inh 0, EBV LMP1 NFkB 2, TROY signal inh 11, TRPM1 prom inh 6 and TWEAK Fn14 block 12.
For CN(Cc1ccc(Br)cc1)CC(O)COc1cccc(Br)c1 (stereo unspecified) the results were Shn3 3UTR inh -11, Peg3 prom inh -4, EBV LMP1 NFkB -3, TROY signal inh -22, TRPM1 prom inh -6 and TWEAK Fn14 block -1.
CC(C)Nc1ccc(Nc2ccnc3cc4ccccc4cc23)cc1 was read as Shn3 3UTR inh 13, Peg3 prom inh 108*, EBV LMP1 NFkB -143, TROY signal inh 48, TRPM1 prom inh 88* and TWEAK Fn14 block -11.
CCC(C)[C@@H](NC(=O)OC(C)(C)C)c1nnc(S(=O)(=O)Cc2cccc(C)c2)o1 (stereo partly specified) was read as Shn3 3UTR inh 98*, Peg3 prom inh 108*, EBV LMP1 NFkB 1, TROY signal inh 28, TRPM1 prom inh 71* and TWEAK Fn14 block 40.
Screening CCOc1cccc(C(=O)NNC(=O)CCC(=O)O)c1 returned Shn3 3UTR inh 26, Peg3 prom inh 8, EBV LMP1 NFkB 3, TROY signal inh 0, TRPM1 prom inh 17 and TWEAK Fn14 block 25.
Screening COc1ccc(Cl)cc1-c1cc(C(=O)NCc2ccc(F)cc2)[nH]n1 returned Shn3 3UTR inh 16, Peg3 prom inh 8, TROY signal inh -6 and TWEAK Fn14 block 15.
For O=S(=O)(Nc1ccc2c(c1)OCCO2)c1ccc(F)c(F)c1 the results were Shn3 3UTR inh 8, Peg3 prom inh -4, EBV LMP1 NFkB 4, TROY signal inh 0, TRPM1 prom inh 4 and TWEAK Fn14 block 20.
`NC(=O)N=Nc1c2[nH]c3ccccc3nc-2c2ccccc12` gave Shn3 3UTR inh 7, Peg3 prom inh 72*, EBV LMP1 NFkB -25, TROY signal inh -75, TRPM1 prom inh 49 and TWEAK Fn14 block 2.
For CCOc1c(Cl)cc(C(=O)Nc2ccccc2C(=O)O)cc1Cl the results were Shn3 3UTR inh 3, Peg3 prom inh -98, EBV LMP1 NFkB -8, TROY signal inh 29, TRPM1 prom inh -63 and TWEAK Fn14 block -48.
`CC(=O)Nc1ccc(S(=O)(=O)N2CCN(c3ccc([N+](=O)[O-])cc3)CC2)cc1` gave Shn3 3UTR inh 34, Peg3 prom inh 10, EBV LMP1 NFkB 7, TROY signal inh 25, TRPM1 prom inh 8 and TWEAK Fn14 block 12.
